Screening data: PubChem, National Center for Advancing Translational Sciences (NCATS)
POLK inh – qHTS for Inhibitors of Polymerase Kappa; purified Pol kappa, fluorescent DNA synthesis assay, 10 min; Potency, µM (titrated, usually from 107 µM), for inactives: at the top dose activity, negative = inhibition, usual class: inhibitors; 400,000 tested, 0.53% active; AID 588579, 2011; further: on the % scale 0 is the no-effect control and ±100 the full control effect
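Readout: fluorescence, taken kinetically at 0 and 10 min. Conditions: 10 nM Pol kappa, 15 min RT compound preincubation, 50 nM substrate final. Controls: enzyme-free buffer wells.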
POLI inh – qHTS for Inhibitors of Polymerase Iota. 390,000 tested, 1% active. Pol iota fluorescent replication assay, 10 min. Potency, µM (highest dose often 115 µM), without a hit: top-dose activity, negative = inhibition, hits mostly inhibitors. DNA polymerase iota (Homo sapiens), Q9UNA4
Target sequence (Q9UNA4 whole entry, looked up): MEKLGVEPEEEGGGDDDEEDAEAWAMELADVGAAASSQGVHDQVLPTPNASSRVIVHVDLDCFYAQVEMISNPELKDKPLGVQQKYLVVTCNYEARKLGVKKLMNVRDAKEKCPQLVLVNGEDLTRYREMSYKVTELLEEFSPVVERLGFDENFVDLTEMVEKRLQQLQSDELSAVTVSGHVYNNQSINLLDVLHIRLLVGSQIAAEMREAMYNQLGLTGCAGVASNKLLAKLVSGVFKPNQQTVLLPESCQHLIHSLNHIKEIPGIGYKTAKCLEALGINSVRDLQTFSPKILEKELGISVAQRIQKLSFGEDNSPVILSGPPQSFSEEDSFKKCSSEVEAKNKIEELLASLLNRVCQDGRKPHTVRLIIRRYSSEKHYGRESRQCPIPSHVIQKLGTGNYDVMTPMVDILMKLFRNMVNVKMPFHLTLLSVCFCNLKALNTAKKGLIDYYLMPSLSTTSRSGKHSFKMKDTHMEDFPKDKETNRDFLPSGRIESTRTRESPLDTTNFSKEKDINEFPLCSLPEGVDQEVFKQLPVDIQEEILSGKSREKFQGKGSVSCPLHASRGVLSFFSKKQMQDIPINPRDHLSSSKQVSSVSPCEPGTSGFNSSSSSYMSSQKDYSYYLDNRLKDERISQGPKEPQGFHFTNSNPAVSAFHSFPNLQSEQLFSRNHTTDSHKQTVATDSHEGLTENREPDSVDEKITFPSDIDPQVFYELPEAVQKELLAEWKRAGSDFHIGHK
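Pol iota at 10 nM preincubated 15 min with compounds at room temperature; reaction started with fluorescent substrate, 50 nM final. Fluorescence read kinetically at 0 and 10 min; buffer-only wells as negative control.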
FEN1 inh – qHTS Assay for the Inhibitors of Human Flap endonuclease 1 (FEN1) | P39748 | Recombinant FEN1 flap cleavage, fluorescence, 15 min | Potency, µM (doses to about 114 µM), for inactives: top-dose activity change, negative = inhibition, actives largely listed as inhibitors | 390,000 tested, 0.35% active | AID 588795, 2011; further: on the % scale 0 is the no-effect control and ±100 the full control effect; nearly all actives have a fitted effect of over 65% in size
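In this screen, 50 nM flap DNA substrate was added to 10 nM FEN1 pretreated with compound for 15 min at room temperature; cleavage was followed with reads at 0 and 15 min, and Hill fitting gave concentration–response parameters.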
TDP1 inh – qHTS Assay for Inhibitors of Tyrosyl-DNA Phosphodiesterase (TDP1) | recombinant TDP1, AlphaScreen DNA substrate cleavage | Potency, µM (highest dose often 130 µM), without a hit: top-dose activity change, negative = inhibition, usual class: inhibitors | 350,000 tested, 0.28% active | AID 485290, 2010; further: on the % scale 0 is the no-effect control and ±100 the full control effect; nearly all actives have a fitted effect of over 40% in size
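Recombinant human Tdp1 (E. coli-expressed, 1 nM final) preincubated with compounds 15 min at room temperature, then 5'-biotin/3'-phosphotyrosine-FITC DNA substrate (15 nM final) added for 5 min. AlphaScreen beads (10 ug/ml final) added 10 min; cleavage lowers signal.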
POLB inh – qHTS Assay for Inhibitors of DNA Polymerase Beta; Potency, µM (top dose mostly 114 µM), inactives show at the top dose activity change, negative = inhibition, most hits filed as inhibitors; P06746; 340,000 tested, 1.3% active; Pol beta primer extension/strand displacement, fluorescence kinetic; further: on the % scale 0 is the no-effect control and ±100 the full control effect
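Pol beta (10 nM) was preincubated with compound for 15 min at room temperature. The reaction was then started with 50 nM substrate and read immediately and after a further 10 min at room temperature.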
Pol eta inh – qHTS for Inhibitors of Polymerase Eta; DNA polymerase eta (Homo sapiens), Q9Y253; recombinant Pol eta, fluorescent DNA replication assay; Potency, µM (series often up to 114 µM), for the others: at the top dose activity change, negative = inhibition, usual class: inhibitors; 390,000 tested, 1.2% active; AID 588591, 2011; further: on the % scale 0 is the no-effect control and ±100 the full control effect
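Pol eta (10 nM) was preincubated with compounds for 15 min at room temperature, after which fluorescent replication substrate (50 nM final) was added to start the reaction. Fluorescence was read kinetically at 0 and 10 min.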
Numbers without * were called inactive; ? = inconclusive; / = no result given; [ ] = dose if it differs, or a comment. Compounds with a hit are over-represented: about 2.4% of the library has one in this group of screens. The call rests on the fitted dose curve; in most records, active means well fitted curve in the direction sought with a large enough effect; inconclusive means small, poorly fitted or top-dose-only effect, or another doubt; inactive means no such curve, though single readings can be large; an effect the other way counts as inactive or inconclusive. Potency means the concentration at half of the fitted maximal effect.

SMILES	POLK inh	POLI inh	FEN1 inh	TDP1 inh	POLB inh	Pol eta inh
Cc1cc(C)cc(NC(=O)Cn2c(-c3cncs3)nc3ccccc32)c1	-14%	89µM*	-11%	3%	?	/
NC(=S)n1[nH]c(-c2ccc([N+](=O)[O-])cc2)c(N=Nc2cccc(Cl)c2)c1=O	?	20µM*	50µM*	8%	?	40µM*
C[C@@H]1CN([C@H](C)CO)C(=O)CCCn2cc(nn2)CO[C@H]1CN(C)C(=O)Nc1ccccc1F	/	/	/	/	/	0%
O=C(Nc1nnc(COc2ccc(Cl)cc2)s1)c1ccco1	-6%	149%	-1%	79µM*	28%	-1%
CC(=O)N1c2ccc(S(=O)(=O)NCC3CCC(C(=O)NC4CCC(C)CC4)CC3)cc2CC1C (stereo not given)	-3%	9%	4%	0%	2%	-2%
Clc1ccc(Nc2ccccc2)nn1	6%	-9%	-6%	6%	20%	-15%
COc1ccc(OC)c(CCNC(=O)CSc2ccsc2[N+](=O)[O-])c1	?	45µM*	9%	0%	-11%	40µM*
Cc1c([N+](=O)[O-])c(C(=O)NC2CCCC2)nn1C	10%	17%	0%	3%	-28%	-5%
COc1cc(OC)cc(C(=O)Nc2nc(-c3nnn(-c4ccc(F)c(Cl)c4)c3C)ns2)c1	10%	?	-27%	-5%	3.2µM*	-13%
Cc1ccc(-n2c(Cc3cccn3C)nnc2SCC(=O)NCc2ccc3c(c2)OCO3)cc1	-36%	?	-4%	9%	8.9µM*	-6%
Cc1ccc(C)c(NNC(N)=S)c1	-17%	?	-1%	2%	5%	-2%
CN(C)c1ccc(/C=C/c2cccc3cc4ccccc4nc23)cc1	-15%	-10%	79µM*	/	/	/
CCOC(=O)C1=C(CNCc2ccccc2Cl)NC(=O)NC1c1cccc([N+](=O)[O-])c1 (stereo not given)	-4%	0%	-8%	5%	3%	-26%
COc1cc(/C=C2/SC(=O)NC2=O)ccc1Oc1ccc([N+](=O)[O-])cc1[N+](=O)[O-]	0%	?	?	-1%	71%	50µM*
OC[C@H]1O[C@@H](OC[C@H]2O[C@@H](O)[C@H](O)[C@@H](O)[C@@H]2O)[C@H](O)[C@@H](O)[C@@H]1O	-8%[19.4 µM]	/	/	13%[56.1 µM]	/	/
COC(=O)C1=CO[C@@H](O[C@H]2OC(CO)C(O)C(O)C2O)C2C1CC(O)C2C (stereo not given in full)	-11%[60.1 µM]	/	/	1%[56.1 µM]	/	/
COc1ccc(/C(O)=C2/C(=O)C(=O)N(Cc3cccnc3)C2c2ccccn2)cc1 (stereo not given)	-5%	-8%	-1%	-3%	3%	-12%
COc1ccc2c(c1OC)C(=O)OC2	2%	30%	24%	5%	8%	-6%
CN(C(=O)CSc1nc2ccc(NC(=O)c3ccccc3)cc2s1)c1ccccc1	-22%	-19%	-16%	5%	1%	-11%
CCC1Sc2ccc(S(=O)(=O)CCC(=O)Nc3c(Cl)cc(OC)cc3OC)cc2NC1=O (stereo not given)	-19%	-7%	12%	/	79µM*	?
COc1ccccc1NC(=O)CSc1oc(-c2ccco2)nc1S(=O)(=O)c1ccc(C)cc1	-4%	9%	-2%	-6%	-4%	-8%
O=C(O)c1cc2nccc(-c3ccco3)n2n1	?	?	-25%	/	0%	18µM*
CCOc1cc(/C=C2/C(=N)N3C(=NC2=O)SN=C3S(=O)(=O)C(C)C)ccc1OC(=O)c1ccco1	-10%	4%	-8%	4%	-1%	45µM*
Cc1ccc(C2C=C(c3ccccc3)Nc3nc(NS(=O)(=O)c4ccccc4)nn32)cc1 (stereo not given)	2%	-2%	-2%	2%	18%	?
O=S(=O)(c1ccc(F)cc1)N1CCN(c2nc(-c3ccccc3)nc3ccccc23)CC1	-15%	3%	-11%	1%	/	/
SMILES	POLK inh	POLI inh	FEN1 inh	TDP1 inh	POLB inh	Pol eta inh
CCn1c(SCC(=O)c2ccc(O)c(O)c2)nnc1-c1ccccc1	?	?	4%	-11%	?	?
O=C(NCc1ccccc1)n1cc(P(=S)(c2ccccc2)c2ccccc2)c2ccccc21	/	/	/	0%	/	/
CCN(CC)Cc1oc(CO)cc(=O)c1O	-13%	?	-4%	50µM*	?	-18%
O=C1c2ccccc2C(=O)N1c1cccc2ccncc12	/	/	/	2%	/	/
Cc1nnc(N/N=C/c2ccco2)n1N	-7%	10µM*	-3%	2%	30%	-15%
CCOC(=O)c1c(NC(=O)CSc2nnc(C)s2)sc2c1CCN(C)C2	-27%	11µM*	-11%	-12%	2%	?
Clc1ccc(OCCN2CCCCC2)cc1Cl	-2%	24%	0%	-6%	?	-12%
CC(/C=C/C=C(C)/C=C/C(=O)O)=C\C=C\C=C(C)\C=C\C=C(C)\C=C\C(=O)O	/	/	/	2.8µM*	/	/
C[C@@]1(C(=O)O)NCCc2cc(O)c(O)cc21	1.8µM*	/	/	/	/	/
COc1ccc(CNC(=O)c2cc3c(s2)-c2c(C)cccc2OC3)cc1	-27%	?	-7%	-9%	14µM*	-13%
